Results: PubChem BioAssay (NCI)
Compounds without any hit were thinned out: in the full panel of roughly 83,000, 20% have a hit.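 The endpoint reported here, percent growth, reads 100 for growth as untreated, 0 for no net growth and -100 for all cells dead.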 Activity calls are given as the source filed them. How the source made its calls: active means growth percent below 10; inactive means the rest.

How the values were obtained:
Experiment in all cases: NCI-60 one-dose screen, 48 h (100 = growth as untreated, 0 = no growth, -100 = all killed)
Settings in all cases: 10 µM unless noted
NCI-H23 lung = test system: NCI-H23 lung
NCI-H226 lung = test system: NCI-H226 lung
NCI-H322M lung = test system: NCI-H322M lung
HOP-62 NSCLC = test system: HOP-62 NSCLC
NCI-H460 lung = test system: NCI-H460 lung
HOP-92 NSCLC = test system: HOP-92 NSCLC
NCI-H522 lung = test system: NCI-H522 lung
A549/ATCC NSCLC = test system: A549/ATCC NSCLC
786-0 renal = test system: 786-0 renal
COLO 205 colon = test system: COLO 205 colon
DU-145 prostate = test system: DU-145 prostate
K-562 leukemia = test system: K-562 leukemia
MALME-3M melanoma = test system: MALME-3M melanoma
MDA-MB-231 breast = test system: MDA-MB-231 breast
RXF 393 renal = test system: RXF 393 renal
SF-268 CNS = test system: SF-268 CNS
SF-295 CNS = test system: SF-295 CNS
SF-539 CNS = test system: SF-539 CNS
UACC-257 melanoma = test system: UACC-257 melanoma
M14 melanoma = test system: M14 melanoma

Measured: growth

CN1CCN(C(=O)Oc2cc3c(c4ccccc24)[C@H](CCl)CN3C(=O)c2cc3cc(OCCCN4CCC4)ccc3[nH]2)[C@@H]2CSSC[C@H]21
active: NCI-H23 lung -72% | NCI-H226 lung -22.4% | NCI-H322M lung 2.48% | HOP-62 NSCLC -40.4% | NCI-H460 lung -35.7% | HOP-92 NSCLC -10% | NCI-H522 lung -51.7% | A549/ATCC NSCLC -2.8% | 786-0 renal -89.1% | COLO 205 colon -65.5% | DU-145 prostate -31.6% | K-562 leukemia -4.46% | MALME-3M melanoma -55.1% | MDA-MB-231 breast -9.52% | RXF 393 renal -71.1% | SF-268 CNS -10.3% | SF-295 CNS -7.45% | SF-539 CNS -58.8% | UACC-257 melanoma -21% | M14 melanoma -74.7%

COc1ccccc1NC(=O)N/N=C/c1c[nH]c2ccccc12
inactive: NCI-H226 lung 19% | NCI-H322M lung 49.4% | HOP-62 NSCLC 47.6% | NCI-H460 lung 14.1% | HOP-92 NSCLC 47.7% | A549/ATCC NSCLC 30.5% | 786-0 renal 14.9% | DU-145 prostate 17.6% | K-562 leukemia 15.4% | MALME-3M melanoma 54.6% | MDA-MB-231 breast 52.3% | SF-268 CNS 30.9% | UACC-257 melanoma 54.6% | M14 melanoma 14.8%
active: NCI-H23 lung 0.507% | NCI-H522 lung -37.1% | COLO 205 colon 4.3% | RXF 393 renal -38.7% | SF-295 CNS -14.5% | SF-539 CNS -11.4%

CN(C)CCOc1ccc(C(=O)C2[C@H](c3ccc(Cl)cc3)[C@@H](c3ccccc3)NC23C(=O)Nc2ccc(Cl)cc23)cc1 (stereo partly drawn)
active: NCI-H23 lung -93.2% | NCI-H226 lung -82.3% | NCI-H322M lung -91.1% | HOP-62 NSCLC -82.6% | NCI-H460 lung -87.4% | HOP-92 NSCLC -89.9% | NCI-H522 lung -91.7% | A549/ATCC NSCLC -77.9% | 786-0 renal -94% | COLO 205 colon -76.9% | DU-145 prostate -80.3% | K-562 leukemia -76.1% | MALME-3M melanoma -87.8% | MDA-MB-231 breast -93.6% | RXF 393 renal -92% | SF-268 CNS -64% | SF-295 CNS -89.3% | SF-539 CNS -98.5% | UACC-257 melanoma -81.2% | M14 melanoma -90.1%

COc1cc(C2CC(c3ccc(Cl)cc3)=Nc3c(N)nc(N)nc3N2)ccc1Oc1nc(Nc2ccc(F)cc2)nc(N(C)C)n1 (stereo not drawn)
inactive: NCI-H23 lung 76.6% | NCI-H226 lung 60.9% | NCI-H322M lung 93.8% | HOP-62 NSCLC 74.1% | NCI-H460 lung 13.5% | HOP-92 NSCLC 12.6% | NCI-H522 lung 38.9% | A549/ATCC NSCLC 47.2% | 786-0 renal 38.2% | COLO 205 colon 55.4% | DU-145 prostate 60% | MALME-3M melanoma 54.1% | MDA-MB-231 breast 23.8% | SF-268 CNS 52.2% | SF-295 CNS 53.3% | SF-539 CNS 63.7% | UACC-257 melanoma 47.9% | M14 melanoma 43.2%
active: K-562 leukemia 8.16% | RXF 393 renal -4.44%

CN1C(=O)/C(=C\C(=O)c2cc3ccccc3oc2=O)c2ccccc21
inactive: NCI-H23 lung 46.3% | NCI-H226 lung 75.4% | NCI-H322M lung 98.7% | HOP-62 NSCLC 54.4% | NCI-H460 lung 92.1% | HOP-92 NSCLC 64.3% | 786-0 renal 80.7% | COLO 205 colon 52.2% | DU-145 prostate 71.1% | K-562 leukemia 25.6% | MALME-3M melanoma 43.2% | MDA-MB-231 breast 58.7% | RXF 393 renal 30.5% | SF-268 CNS 77.4% | SF-295 CNS 97.3% | SF-539 CNS 54% | UACC-257 melanoma 91.9% | M14 melanoma 58.7%
active: NCI-H522 lung -68.8%

COc1cccc(NC(=O)c2ccc(NC(=O)CCl)s2)c1
active: NCI-H522 lung -79.7% | 786-0 renal -86.8% | K-562 leukemia 4.03% | MDA-MB-231 breast -26.5%
inactive: NCI-H23 lung 11.9% | NCI-H226 lung 61.5% | NCI-H322M lung 101% | HOP-62 NSCLC 64.2% | NCI-H460 lung 12.1% | HOP-92 NSCLC 85.9% | COLO 205 colon 40.2% | DU-145 prostate 88.1% | MALME-3M melanoma 45.5% | RXF 393 renal 56.9% | SF-268 CNS 45.7% | SF-295 CNS 65.4% | SF-539 CNS 38.4% | UACC-257 melanoma 27.7% | M14 melanoma 14.2%

NCCCCn1c(SCCc2c[nH]c3ccccc23)nnc1-c1ccc2ccccc2n1
active: HOP-62 NSCLC -49.7% | NCI-H460 lung -76.9% | HOP-92 NSCLC -8.52% | NCI-H522 lung -73.1% | A549/ATCC NSCLC 8.17% | 786-0 renal -92.3% | COLO 205 colon -66.6% | K-562 leukemia -35.4% | MALME-3M melanoma -99.4% | MDA-MB-231 breast -83.7% | RXF 393 renal -38.3% | SF-295 CNS -83.4% | SF-539 CNS -99% | UACC-257 melanoma -89.8% | M14 melanoma -90.1%
inactive: NCI-H23 lung 11.4% | NCI-H226 lung 55.2% | NCI-H322M lung 18.1% | DU-145 prostate 42.8% | SF-268 CNS 42.4%

COc1ccc2[nH]c(=O)c(CSc3ccccc3Nc3nccc(-c4ccc(Cl)cc4)n3)cc2c1
active: NCI-H522 lung 4.52% | RXF 393 renal -4.36%
inactive: NCI-H23 lung 43.2% | NCI-H226 lung 45.7% | NCI-H322M lung 69.5% | HOP-62 NSCLC 69.2% | NCI-H460 lung 33.3% | HOP-92 NSCLC 36.6% | A549/ATCC NSCLC 52.5% | 786-0 renal 43.4% | COLO 205 colon 61.8% | DU-145 prostate 48.7% | K-562 leukemia 39.7% | MALME-3M melanoma 32.1% | MDA-MB-231 breast 60.9% | SF-268 CNS 55.1% | SF-295 CNS 32.8% | SF-539 CNS 21.7% | UACC-257 melanoma 73.4% | M14 melanoma 68.5%
